Experimental data: PubChem BioAssay AID777 (Sanford-Burnham Center for Chemical Genomics, 2007)
The whole screen tested about 96,000 compounds, of which about 19,000 (20%) were called active.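 The calls were made as follows: active = blocking of liver enzyme CYP2C9 beyond about 50% at 5 µM (limit read from the data); inactive = the rest.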 Only a sample is shown.

The molecules below were run against Cytochrome P450 2C9 (Homo sapiens) (UniProt P11712) (assay: blockers of cytochrome P450 2C9 activity – biochemical, luminescence, ADME assay, primary screen (AID 777)). Details: CYP2C9 Supersomes, luciferin-H conversion, at 5 µM, active compounds read high.
Cytochrome P450 2C9 (Homo sapiens), sequence (P11712 whole entry, looked up): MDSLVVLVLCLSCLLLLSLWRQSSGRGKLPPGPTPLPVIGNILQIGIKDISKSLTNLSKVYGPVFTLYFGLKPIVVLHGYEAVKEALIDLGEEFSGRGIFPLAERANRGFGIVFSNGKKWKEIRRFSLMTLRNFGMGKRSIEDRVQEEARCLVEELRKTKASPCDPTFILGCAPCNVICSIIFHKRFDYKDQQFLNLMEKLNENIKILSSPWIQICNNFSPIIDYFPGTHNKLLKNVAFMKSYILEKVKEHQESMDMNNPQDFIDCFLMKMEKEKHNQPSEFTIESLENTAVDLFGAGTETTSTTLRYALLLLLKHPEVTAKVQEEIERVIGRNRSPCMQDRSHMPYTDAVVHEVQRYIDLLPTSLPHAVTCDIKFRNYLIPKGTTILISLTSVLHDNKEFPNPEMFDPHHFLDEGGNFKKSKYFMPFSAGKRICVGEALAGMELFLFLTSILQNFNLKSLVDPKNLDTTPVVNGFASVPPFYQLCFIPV

inhibition, active:
CCCCn1ccnc1C(=O)c1cccc(S(=O)(=O)N2c3ccccc3CC2C)c1 (stereo not given) 68.5%
COC(=O)c1cc(NC(=O)C2C3C=CC(C3)C2C(=O)O)cc(C(=O)OC)c1 (stereo not given) 64.3%
CC(C)CCSc1ncnc2c1oc1nc3c(cc12)COC(C)(C)C3 55.7%
O=C(NCc1ccco1)c1cccn2c(=O)c3c4c(sc3nc12)CCCC4 59.8%
N#Cc1cccc(NC(=O)CCC2CCCC2)c1 56.8%
COc1cccc(-c2cc(C(=O)N/N=C/c3ccc(OC)c(COC(C)=O)c3)c3ccccc3n2)c1 84.3%
O=C(COC(=O)c1ccc(Oc2ccccc2)cc1)Nc1nnc(-c2ccccc2)o1 89.1%
CC(C)c1ccc(-c2noc(C3CCCN(S(C)(=O)=O)C3)n2)cc1 (stereo not given) 52.2%
O=C(Oc1ccc(-c2nc(-c3ccccn3)no2)cc1)c1ccccc1 87.2%
COc1ccccc1NC(=O)[C@H](COCc1ccccc1)NC(=O)OC(C)(C)C 51.7%
Cc1ccc(C(=O)NCCNS(=O)(=O)c2ccccc2)cc1 60%
CCCCOc1ccc(Cl)cc1CSc1nncn1N 74.2%
COc1ccccc1OCCNc1cc(N2CCOCC2)ccc1[N+](=O)[O-] 55.8%
CCS(=O)(=O)n1nc(-c2ccccc2)nc1SCc1ccccc1 87.9%

inhibition, inactive:
CCCSc1nc(NCc2ccco2)c2c3c(sc2n1)COC(C)(CC)C3 (stereo not given) 45.6%
Cc1c(C(=O)OCC(=O)N(CCC#N)c2ccccc2)oc2c1ccc1ccccc12 -74.8%
O=C(NCc1cccnc1)c1cccnc1Sc1ccc(Cl)cc1 39.9%
COC(=O)[C@@H](NC(=O)Nc1cc(Cl)ccc1C)C(C)C 10%
O=C(COC(=O)c1n[nH]c2ccccc12)NCc1ccccc1 41.3%
Cn1c(N)c(C(=O)COC(=O)C23CC4CC(CC(C4)C2)C3)c(=O)n(C)c1=O 29.6%
Cc1ccc(C)c(S(=O)(=O)N2CC(=O)Nc3ccccc32)c1 12.1%
OC(CN1C2=NCCCN2c2ccccc21)c1ccc(Br)cc1 (stereo not given) 17.7%
COc1ccc(C(F)(F)F)cc1N/C=C\c1nnnn1-c1ccc(C)cc1 44.6%
O=C(Nc1cccc2c1CCCC2)C1CCN(C(=O)NC2CCCCC2)CC1 1.9%
Cc1nn(C(C)CC(=O)O)c(C)c1C (stereo not given) -4.1%
CC1(C)Cc2ccccc2-c2nnc(-c3cccc(O)c3)n21 -7.5%
C/C(=C\C(=O)c1cccnc1)Nc1ccc(C)c(C)c1 12.9%
CCOc1cc(CO)ccc1OCC(=O)N1CCCCC1 -19.8%
COc1ccc(OC)c(NC(=O)CCN2CCC(C)CC2)c1 5.1%
CC(CC(=O)Nc1cc(C(F)(F)F)ccc1Cl)c1ccccc1 (stereo not given) -141%
CC(=O)Oc1ccc(C)cc1N1C(=O)c2ccc(C(=O)O)cc2C1=O -17.9%
CC(OC(=O)CN1C(=O)C2CCCCC2C1=O)C(=O)Nc1ncc(Cl)cc1Cl (stereo not given) -1.7%
c1csc(CN2CCN(Cc3cccs3)C2c2cccs2)c1 -9%
Cc1ccc(N2C(=O)C3C(c4ccccc4)(C2=O)C3(c2ccccc2)c2ccccc2)cc1 (stereo not given) 28.1%
O=C(Cc1ccc(S(=O)(=O)N2CCCC2)s1)NC1CCCCCC1 35.1%
O=C(Nc1nnc(-c2ccc(Cl)cc2)o1)c1ccccc1Br 26%
Cn1sc(NC(=O)c2ccccc2)nc1=O 19.9%
CC(C)N(c1ccccc1)c1ncnc(NCCC(=O)O)c1[N+](=O)[O-] -1.4%
COc1ccc(-c2[nH]nc3c2C(c2ccncc2)C(C#N)=C(N)O3)cc1 (stereo not given) -13%
Cc1ccc(SC(=O)COc2ccc(C)c(C)c2)cc1 13.5%
Cc1cc(C)nc(NC(=O)Nc2ccccc2C(F)(F)F)n1 -193%
CC(=O)c1c(C)[nH]c(C(=O)NCCCN2CCCC2)c1C -3.6%
COc1ccccc1C(=O)Nc1ccc(NC(=O)c2ccco2)c(C)c1 -177%
COc1cc(OC)cc(-c2cc3nc(C4CCN(C(=O)OC(C)(C)C)CC4)cc(=O)n3[nH]2)c1 -10.3%
CC1(C)CC(=O)c2sc(N)nc2C1 12.9%
CCOC(=O)CSc1nncc2ccc(OC)c(OC)c12 4.3%
COC(=O)c1cc(NC(=O)CN2CCC(C(N)=O)(N3CCCCC3)CC2)cc(C(=O)OC)c1 13.2%
N#CCCN1CCN(S(=O)(=O)c2ccc(S(=O)(=O)N3CCCC3)cc2)CC1 16.2%
COCCCNC(=O)COc1cc(C)c(Cl)c(C)c1 -73.4%
CNC(=O)NCCN1CCCC1=O 35.9%
COc1ccccc1-c1nnc(SCC(=O)N2CC(C)CC(C)C2)o1 (stereo not given) -292%
CCOC(=O)c1[nH]c2c(c1C)C(=O)CC(c1ccc(N(C)C)cc1)C2 (stereo not given) 36.2%
CCOC(=O)c1[nH]c2ccc(OC)cc2c1NC(=O)CCN1CCN(Cc2ccccc2)CC1 11.4%
Cc1nc2cc(S(=O)(=O)C(F)(F)F)ccc2s1 1.9%
O=C(O)CSCC(=O)Nc1cccc(C(F)(F)F)c1 18.9%
CCN(CC)c1ccc(C2C3CCCCC3(O)CCN2CC(=O)Nc2ccccc2)cc1 (stereo not given) 1.4%
COc1ccc(C(=O)Oc2cc(/C=N/NS(=O)(=O)c3ccc(C)cc3)ccc2OC)cc1 29.8%
CCOC(=O)C1=C(c2ccccc2)O/C(=C(/C(=O)OC)C(F)(F)F)S1 20.8%
Cc1ccnc(-n2sc3ccccc3c2=O)n1 30.1%
CCc1c(C)n([O-])c2c([n+]1=O)CCCCC2 -11.5%
NC(=O)C1CCN(C2OC(=O)c3ccccc32)CC1 (stereo not given) -3.4%
CCCc1nnc(NC(=O)CN2C(=O)c3ccccc3S2(=O)=O)s1 9.5%
O=C(NCc1ccc(Cl)c(Cl)c1)c1cccnc1 14.6%
CCOc1cc(C(=O)N2CCc3cc(OC)c(OC)cc3C2)ccc1OC(F)F 30.7%
COc1ccc(C)cc1-n1nnnc1SCC(=O)c1cc(C)n(Cc2ccco2)c1C 27.2%
